Test: probe aCHRDL2 binding to arrayed compounds – biochemical, biotinylated probe, 635/667 nm fluorescence, primary screen (AID 1100)
Conditions: small-molecule microarray, higher = more signal

| SMILES | composite z-score |
| --- | --- |
| CCOC(=O)[C@H]1C/C=C/C[C@H](C(=O)OCC)C(=O)O[C@H]2[C@@H](OC)O[C@H](CO)[C@@H](OC(=O)Nc3ccc(C#N)cc3)[C@@H]2OC1=O | 0.0682 |
| C#CCN(Cc1ccccc1Br)C(/C=C/c1ccccc1)CO (stereo not given) | 0.326 |
| CC(C)[C@@H](CO)NC(=O)[C@H]1[C@@H](c2ccccc2)N(c2ccccc2)O[C@@H]1C | -0.343 |
| [N-]=[N+]=Nc1ccccc1C[C@]1(C(=O)NCC(O)CO)N=C(c2ccc(OCCCO)cc2)O[C@H]1c1ccccc1N=[N+]=[N-] (stereo not given in full) | 0.704 |
| C=CC[C@]1(C(=O)NCCCOC)N=C(c2ccc(OCCCO)cc2)O[C@H]1c1ccccc1N=[N+]=[N-] | 0.658 |
| C=CCOC(=O)[C@H]1[C@@H]2C(=O)O[C@@H](c3ccccc3)[C@@H](c3ccccc3)N2[C@@H](c2ccc(OCCOC(=O)[C@H]3C[C@H]4C(=O)N5CCC[C@H]5C(=O)N4[C@H]3c3ccc(O)cc3)cc2)[C@]12C(=O)Nc1ccccc12 | 0.106 |
| CN(C)CCCCCCNC(=O)[C@@H]1C[C@@H]2C(=O)N[C@@H](CCCCN)C(=O)N2[C@@H]1c1cccc(OCCO)c1 | 1.65 |
| COCCOC(=O)N1C(=O)[C@@]2(c3cc(C#Cc4ccc(OC)cc4)ccc31)[C@H](C(N)=O)[C@H]1C(=O)O[C@H](c3ccccc3)[C@H](c3ccccc3)N1[C@@H]2c1ccccc1OCCO | 0.634 |
| CCOC(=O)[C@H]1C/C=C/C[C@H](C(=O)OCC)C(=O)O[C@H]2[C@@H](OC)O[C@H](CO)[C@@H](OC(=O)Nc3cccc(F)c3)[C@@H]2OC1=O | -0.174 |
| CN1C(=O)C2C=CC(C(O)C3CC=CCC3)N(NC(=O)OC(C)(C)C)C2C1=O (stereo not given) | 0.16 |
| COc1ccc(CCNC(=O)[C@@]2(Sc3ccc(C)cc3)CC(=O)N(C3CCCCC3)[C@@H]2c2ccc(CO)cc2I)cc1 | 0.44 |
| COc1ccc(CCNC(=O)[C@@H]2c3ccccc3C(=O)N(C3Cc4ccccc4C3)[C@H]2c2ccc(CO)cc2)cc1 | 0.857 |
| CO[C@H]1O[C@H](CO)[C@@H](OC(=O)Nc2ccc(Br)cc2)[C@H](OC(=O)c2cc3ccccc3[nH]2)[C@H]1OC(=O)c1cc2ccccc2[nH]1 | 0.24 |
| C=CCOC(=O)[C@H]1[C@@H]2C(=O)O[C@@H](c3ccccc3)[C@@H](c3ccccc3)N2[C@@H](c2ccc(OCCOC(=O)[C@H]3C[C@H]4C(=O)N[C@@H](CC(C)C)C(=O)N4[C@H]3c3ccc(O)cc3)cc2)[C@]12C(=O)Nc1ccc(I)cc12 | -0.3 |
| O=C(NCC(F)(F)F)[C@@H]1c2ccccc2C(=O)N(C2CCCCC2)[C@H]1c1ccc(CO)cc1 | 0.528 |
| CCCC=C(CCC)[C@@H](NC(=O)Oc1ccc(F)cc1)c1ccc(C(=O)OC)cc1 | 0.893 |
| COC(=O)c1c(CC[C@@H](CO)NC(=O)N2CCC[C@H]2Cn2cc(-c3ccccn3)nn2)oc(C(C)=O)c1C(=O)OC | -0.337 |
| CC(C)(C)OC(=O)CC[C@]1(C(=O)O)N=C(c2ccc(OCCCO)cc2)O[C@H]1c1ccccc1N=[N+]=[N-] | 1.11 |
| COC(=O)C(CC#Cc1ccc2c(c1)[C@]1(C(=O)N2)[C@H](C(=O)O)[C@H]2C(=O)O[C@H](c3ccccc3)[C@H](c3ccccc3)N2[C@@H]1c1ccc(O)cc1)C(=O)OC | 0.634 |
| COCCOC(=O)N1C(=O)[C@@]2(c3cc(C#Cc4ccc(OC)cc4)ccc31)[C@H](c1ccc(O)cc1)N1[C@H](c3ccccc3)[C@H](c3ccccc3)OC(=O)[C@H]1[C@@H]2C(=O)NC[C@H](O)c1ccccc1 | -0.378 |
| CN1C(=O)C2C=CC(C(O)c3cccs3)N(Nc3ccccc3)C2C1=O (stereo not given) | 0.272 |
| CC(C)(C)OC(=O)CC[C@@]1(C(=O)NCC(O)CO)N=C(c2ccc(OCCCO)cc2)O[C@@H]1c1ccccc1N=[N+]=[N-] (stereo not given in full) | 1.15 |
| C[C@@H]1ON(c2cccc(C(=O)OC(C)(C)C)c2)[C@H](c2ccc(Br)cc2)[C@H]1C(=O)N1C(=O)OC[C@H]1Cc1ccccc1 | -0.319 |
| COc1ccc(C(=O)Nc2ccc(CN3C(=O)[C@@]4(O[C@@H](CCn5cc([C@H](O)c6ccccc6)nn5)[C@H]([Si](C)(C)c5ccc(OC)cc5)[C@H]4C)c4ccccc43)cc2)cc1 | 0.512 |
| CC(C)c1ccc(NN2C(C(O)c3cc(C(F)(F)F)cc(C(F)(F)F)c3)C=CC3C(=O)N(c4ccccc4)C(=O)C32)cc1 (stereo not given) | 0.8 |
